# High-throughput results as filed in PubChem.
# aSyn rescue = alpha-synuclein toxicity inhibition in yeast; AID 652106; Potency, µM (doses to about 46.1 µM), inactives show at the highest dose growth rescue (activation), hits mostly activators; Yeast expressing alpha-synuclein, growth rescue, BacTiter-Glo, 24 h; 0.14% of 370,000 active; note: % of control where 0% means no effect; nearly all actives have a fitted effect of over 65% in size
#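 Screening used galactose-induced yeast with toxic alpha-synuclein levels, exposed to compound for 24 hr at 30 deg C. Cell growth, read with BacTiter-Glo luminescence, gave the measured signal.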
# FUS suppressor = rescues growth of FUS-expressing yeast; 0.24% of 390,000 active; AID 1347120; S. cerevisiae FUS-expressing, growth rescue, OD600, 24 h; Potency, µM (doses to about 76.6 µM), hits mostly activators;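 note: plate controls were DMSO vehicle for no effect and reference control for full effect; nearly all actives have a fitted effect of over 55% in size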
#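 Toxicity suppression screen in FUS-yeast. Cells induced with 2% galactose, starting OD 0.005, treated 24hr at 30C with compounds at multiple final concentrations; growth by OD600.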
# Abeta rescue = A-beta toxicity reversal in yeast | 0.063% of 410,000 active | Potency, µM (top dose mostly 46.1 µM), actives largely listed as activators | yeast expressing A-beta42, growth rescue, OD600, 48 h; response scale: 0% DMSO, 100% iron-clioquinol control | AID 1347071; note: nearly all actives have a fitted effect of over 55% in size
#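 Growth rescue measured by 600 nm absorbance after 48 h yeast culture at 30 C with compound. Values normalized between DMSO and an equimolar ferric chloride plus clioquinol control.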
# TDP43 rescue = rescues yeast growth from TDP-43 toxicity; TDP-43 expressing yeast growth rescue, BacTiter-Glo, 24 h; Potency, µM (titrated, usually from 46.1 µM), inactives show at the highest dose growth rescue (activation), actives largely listed as activators; 1.8% of 410,000 active; AID 652104; note: % of control where 0% means no effect; nearly all actives have a fitted effect of over 50% in size
#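 Cell-based yeast growth screen: TDP-43 expression induced in galactose, inoculum OD600=0.02 after raffinose pregrowth to mid-log. Read-out BacTiter-Glo luminescence at 24 hr, 30 deg C; inhibition of toxicity seen as signal increase.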
# Mito fusion act = blocks mitochondrial division or promotes mitochondrial fusion. S. cerevisiae fusion-defective mutant growth rescue, CellTiterGlo 48 h. Potency, µM (series often up to 46.1 µM), inactives show at the highest dose growth rescue (activation), most hits filed as activators. 0.23% of 320,000 active; note: % of control where 0% means no effect; nearly all actives have a fitted effect of over 45% in size
#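 Read-out: ATP-based luminescence (CellTiterGlo, 10 min ambient) reporting growth of fusion-defective ts yeast after 48 hours at 37C on glycerol/ethanol YPEG medium in the presence of compound.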
# * hit, by the source's call; i = inactive; u = inconclusive; x = no result given; ! = not confirmed by another sample; [ ] = dose if it differs, or a comment. Compounds with a hit are over-represented: about 2.2% of the library has one in this group of screens. Calls come from the whole dose curve; as a rule, active = well fitted curve in the direction sought with a large enough effect; inconclusive = small, poorly fitted or top-dose-only effect, or another doubt; inactive = no such curve, though single readings can be large; an effect the other way counts as inactive or inconclusive. Potency is the fitted concentration of half-maximal effect.
SMILES,aSyn rescue,FUS suppressor,Abeta rescue,TDP43 rescue,Mito fusion act
CC1(Cc2ccccc2Cl)C(=O)Nc2c(Cl)cccc21 (stereo not given),3.5µM*,i,i,u,x
Cc1ccc2c(c1)N(C(=O)CCC(=O)NCc1cccc(Cl)c1)CC(C)O2 (stereo not given),-6%,i,i,u,16µM*
O=C(NCCc1csc(-c2ccc(C(F)(F)F)cc2)n1)c1ccccc1Cl,x,i,i,u,x
O=C(Nc1cccc(NC(=O)c2ccccc2Cl)c1)c1ccco1,-11%,i,i,18µM*,3%
COc1ccc(/C=C/C(=O)Nc2ccc(OC)nc2)cc1,1%,i,i,0%,0%
OC[C@@H]1CN(Cc2ccccc2)C[C@H](n2cnc3c(N4CCN(c5ccccc5)CC4)ncnc32)O1,27%,20µM*,i,17%,x
CC1CCCN(CC(=O)N2c3ccccc3Sc3ccccc32)C1 (stereo not given),11%,i,22µM*,1%,-4%
Cc1ccc(C(=O)Nc2nnc(NC(=S)Nc3ccccc3)s2)cc1,-5%,i,i,13%,-12%
CCCSc1ncc(Cl)c(C(=O)N2CCN(c3ccc(OC)cc3)CC2)n1,x,u,i,u,x
Cc1cccc(/C=N/NC(=O)c2cc3c(s2)-c2ccccc2CC3)c1,24%,i,i,u,11µM*
O=C1c2ccccc2C(c2nnnn2Cc2ccccc2)N1CCOc1ccccc1 (stereo not given),25µM*,i,i,11µM*,x
COc1cc2c(cc1/C=C/C(=O)O)OC(C)C2 (stereo not given),1%,i,i,u,-6%
O=C1C(=Cc2cccc(Cl)c2)CCc2ccccc21,-22%,i,i,20µM*,x
CCOC(=O)c1sc(NC(=O)c2cc(-c3ccccc3C)nc3ccccc23)c(C#N)c1C,-32%,i,i,1%,1%
FC(F)(F)c1ccccc1Cc1c(-c2cccc(Br)c2)nc2c3ccccc3ccn12,2%,i,i,14µM*,x
COc1ccc(-c2nc3ccc(Br)cn3c2Cc2cccc(F)c2)cc1OC,26%,i,i,14µM*,x
O=S1(=O)c2ccccc2N(Cc2ccccc2Cl)c2ccccc21,x,i,i,6.3µM*,x
CN(N=Nc1nc[nH]c1C(N)=O)C1CCCCC1,-4%,i,i,19%,x
C[C@@H]1CN([C@H](C)CO)C(=O)c2cc(NC(=O)Nc3ccc(C(F)(F)F)cc3)ccc2O[C@H]1CN(C)C(=O)Nc1ccc(F)cc1,1%,28µM*,i,-16%,x
CCC(=O)c1ccc(N2CCN(C(=O)c3ccccc3Br)CC2)c(F)c1,19%,i,i,10%[9.22 µM],1%
COc1ccc(C(=O)c2ccc([N+](=O)[O-])cc2Cl)cc1,5%,i,i,11µM*,21%
COc1cccc(Cc2nc3ccccc3nc2SCC(=O)N2CCCCC2C)c1 (stereo not given),x,u,i,35µM*,x
CCOc1ccc(CNC(=O)Cn2ccc3cc(S(=O)(=O)N4CCCCCC4)ccc32)cc1,8%,i,i,-4%,-6%
c1cc(-c2ccoc2)n2ccnc2c1,0%,i,i,20%,x
CC(=O)Nc1ccc(-c2ccnc3c2CC(C)(C(=O)Nc2ccc(C(C)C)cc2)O3)cc1 (stereo not given),-35%,u,i,35µM*,x
SMILES,aSyn rescue,FUS suppressor,Abeta rescue,TDP43 rescue,Mito fusion act
O=C(NC(c1cccnc1)C(F)(F)F)c1cc(COc2ccc3c(c2)CCCC3)on1 (stereo not given),12%,i,i,20µM*,4%
Cc1ccc2nc(-c3ccc(C#N)cc3)c(Cc3cccc(Cl)c3)n2c1,u,i,i,35µM*,x
COc1cccc(CNC(=O)C2CCN(S(=O)(=O)c3cn(C)cn3)CC2)c1,x,i,i,14%,x
CCN(CC)CC#CCOC(=O)C(O)(c1ccccc1)C1CCCCC1 (stereo not given),-2%,i,i,24%,23µM*!
CC(C)(C)c1ccc(OCc2ccc(C(=O)NCc3cccnc3)o2)cc1,-1%,i,i,14%,3%
CN1c2ccccc2-c2nc3ccccc3n2C1c1cccs1 (stereo not given),-35%,i,i,7.1µM*,u
O=C(OC(c1ccccc1)c1nccc2ccccc12)c1cc([N+](=O)[O-])cc([N+](=O)[O-])c1 (stereo not given),9%,x,i,6.3µM*,u
O=C(NNC(=S)NC(=O)c1ccccc1)c1cccc([N+](=O)[O-])c1,-2%,i,u,27%,-5%
COc1ccc(-c2cc(C(=O)OCC(=O)N(C)C3CCS(=O)(=O)C3)c3ccccc3n2)cc1OC (stereo not given),-3%,i,i,-13%[1.82 µM],-2%
COc1ccc(S(=O)(=O)Nc2cccc3cccnc23)c([N+](=O)[O-])c1,22µM*,x,x,x,x
CC(=O)N1CCCc2cc(S(=O)(=O)N3CCCC(C(=O)N4CCN(c5ccccc5)CC4)C3)ccc21 (stereo not given),0%,i,i,11%,7%
COc1ccc(/C=N/Nc2nc(N3CCCCC3)nc(N3CCCCC3)n2)cc1[N+](=O)[O-],-2%,u,i,-4%,8%
COc1ccc(NC(=O)c2cn(-c3ccccc3)nc2-c2cc3ccccc3o2)cc1,6%,i,i,4%,2%
CCN(c1ccccc1)c1cc(C)nc2ncnn12,-4%,i,i,10%,7%
Cc1nn(-c2ccccc2)c(OC(=O)c2ccc(Br)cc2)c1S(=O)(=O)c1ccccc1,x,i,i,-42%,x
COC1=C[C@H](C(=O)N[C@H]2CCCC[C@@H]2NC(C)=O)[C@@]2(C)Cc3ccccc3[C@H]2CC1=O,x,i,x,x,x
CC1(C)N=C(SCC(=O)Nc2ccc(Cl)cc2)C(c2ccc(Cl)cc2)=N1,-10%,i,i,35µM*,0%
CCC(NC(=S)NCc1ccc(F)cc1)c1ccc(C(C)C)cc1 (stereo not given),5%,i,7.1µM*,23%,-17%
O=C1OCCN1C(=O)[C@H]1[C@H](c2ccc(Cl)cc2)C(c2ccc(F)cc2)=NN1c1ccc(Br)cc1,10µM*,u,i,-23%,x
COc1ccc(/C=C(\NC(=O)c2ccccc2)C(=O)NC2CCCCC2)cc1,x,i,i,-10%,x
COc1ccc(C2=CC(=O)C[C@H](c3ccc(OC)c(OC)c3)C2)cc1,12%,i,i,13%,12%
Cc1nn(C(=O)c2cccc(Cl)c2)c(C)c1S(=O)(=O)N1CCOCC1,x,i,i,14%,x
Cc1nc2ccc(NC(=O)COc3cccc(F)c3)cc2s1,-51%,i,i,20µM*,-3%
COc1cc(C(O)c2nc(-c3cccs3)cs2)ccc1F (stereo not given),11%,i,i,0%,x
Cc1cc2oc(C(=O)Nc3sc4c(c3C(=O)NCC3CCCO3)CCCC4)cc(=O)c2cc1C (stereo not given),x,i,i,19%,x
Cc1ccc2c(c1)[C@H]1[C@H](CO2)[C@H](c2ccccc2)[C@]2(C)C(=O)N(Cc3ccc(F)cc3)CC(=O)N12,0%,i,16µM*,21%,x
